Compounds without any hit were thinned out: in the full panel of roughly 83,000, 20% have a hit.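 Compound tested at a single concentration for 48 hours in 96-well plates; a percent growth value below 10 was scored as active.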 Calls of active or inactive are those of the source.

The test system of the experiment is T-47D breast. Put plainly: NCI-60 one-dose screen, 48 h (100 = growth as untreated, 0 = no growth, -100 = all killed). Conditions: 10 µM unless noted.
As to `ClC(Cl)c1nc(-c2cccs2)n2nc(-c3ccccc3)cc2n1`, the growth is 2.65% (active).

For the molecule `O=C(COc1ccc(C2SCC(=O)N2c2ccccc2)cc1)c1ccccc1` (stereo unspecified), the growth was 81.5% (inactive).

Take `c1ccc(-c2n(Cc3ccc4ccccc4c3)c3c4ccccc4c4ccccc4c3[n+]2Cc2ccc3ccccc3c2)cc1`: the growth is -41.7% (active).

For `O=C1[C@@H]2Cc3c([nH]c4ccccc34)[C@H](c3c(Cl)cccc3Cl)N2C(=O)CN1C1CCN(Cc2c(F)cccc2F)CC1`, the growth is 94.9% (inactive).

`NCCN1CCN(c2nc(-c3ccccc3)nc3nc(-c4ccccc4)oc23)CC1`: the growth is -16.2% (active).

For `C/C(=C(/C)C1CC1CCN(C(=O)c1ccccn1)S(=O)(=O)c1ccc(C)cc1)C1CCCCC1` (stereo unspecified), the growth was 78.5% (inactive).

For the molecule `Cc1nn(-c2ccccc2)cc1/C=N/Nc1nc(Nc2ccccc2)nc(Nc2ccc(S(N)(=O)=O)cc2)n1`, the growth was 18.9% (inactive).

Take `Brc1cccc(/C=N/Nc2nc(N/N=C/c3cccc(Br)c3)nc(N3CCOCC3)n2)c1`: the growth is 56.4% (inactive).

Regarding `COc1cc(/C=C2\SC(=O)NC2=O)ccc1OCC(=O)Nc1ccc(C(=O)/C=C/c2cc3ccccc3nc2Cl)cc1`, the growth is 66.3% (inactive).

Consider `O=c1oc2ccc(-c3ccc(F)cc3F)cc2c(=O)n1-c1ccc(F)c(F)c1`, for which the growth is 9.12% (active).

Regarding `CC[C@@](C)(NC(=O)C(C)(C)NC(=O)[C@@H](NC(=O)[C@@H]1CCCN1C(=O)C(C)(C)NC(=O)[C@H](CC(C)C)NC(=O)CNC(=O)C(C)(C)NC(=O)[C@@H](NC(=O)C(C)(C)NC(=O)[C@H](CCC(N)=O)NC(=O)[C@H](C)NC(=O)C(C)(C)NC(=O)[C@H](C)NC(=O)C(C)(C)NC(=O)[C@@H]1CCCN1C(=O)C(C)(C)NC(C)=O)C(C)C)C(C)C)C(=O)N[C@@H](CCC(N)=O)C(=O)N[C@@H](CCC(N)=O)C(=O)N[C@H](CO)Cc1ccccc1`, the growth is 0.666% [4.25 µM] (active).

The values above are taken from PubChem BioAssay (NCI).
